PubChem BioAssay AID1850 (Southern Research Specialized Biocontainment Screening …, 2009)
The whole screen tested about 310,000 compounds, of which about 1,000 (0.32%) were called active. The rule behind the calls is not given here. These entries were drawn from the full list. Measured potencies and affinities stand elsewhere.

Assay: Inhibition of PhoP regulon, Salmonella typhi GFP reporter cells, confirmation, 4 h (AID 1850);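 note: 0% = induced wells with vehicle and 100% = uninduced wells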
Conditions: Salmonella Typhi PhoP-promoter GFP reporter, fluorescence, at 50 µM, active compounds read high

SMILES	inhibition
Cc1ccnc(NC(=O)C(C)N2C(=O)c3ccccc3S2(=O)=O)c1 (stereo not given)	6.11% (inactive)
CCOc1ccccc1NC(=O)NNC(=O)c1ccc2ccccc2c1	9% (inactive)
O=C(Nc1nnc(-c2ccco2)o1)c1ccc(Cl)s1	2.73% (inactive)
COc1cccc(-c2nnc(NC(C)=O)o2)c1	-10.6% (inactive)
COCCN(C(=O)COC(=O)C1(C)CC1(Cl)Cl)c1c(N)n(Cc2ccccc2)c(=O)[nH]c1=O (stereo not given)	-4.07% (inactive)
O=C(NC1CCN(C(=S)Nc2ccc(F)cc2)CC1)C1CCCCC1	1.22% (inactive)
Cc1ccc(CNC(=O)C2CCC(=O)N(Cc3cccc(C(F)(F)F)c3)C2)o1 (stereo not given)	-2.94% (inactive)
Cc1ccc(NC(=O)CNCc2ccccc2)c(Br)c1	19.8% (inactive)
O=C(CCN(CCO)Cc1ccccc1)Nc1ccc(Br)cc1	20.3% (inactive)
CCN(CCC(=O)Nc1cc(OC)cc(OC)c1)Cc1ccccc1	-6.75% (inactive)
CN(CC(=O)Nc1ccc(Cl)c(Cl)c1)C1CCCCC1	9.2% (inactive)
Cc1ccc(NC(=O)CN(C)C2CCCCC2)cc1Cl	17.3% (inactive)
Cc1ccc(NC(=O)CNCc2cccs2)cc1Br	2.2% (inactive)
N#Cc1cc(NC(=O)c2ccc(F)cc2)c(=O)n2c1[nH]c1ccccc12	-0.7% (inactive)
CCn1cc(CN2CCC(C(=O)Nc3cccc(-c4cccc(OC)c4)c3)CC2)cn1	-5.91% (inactive)
CN1CCN(C(=O)/C(=C\c2ccccc2)c2ccccc2)CC1	3.28% (inactive)
Cc1cccc(-n2cc(-c3ccccc3)c3c(=O)[nH]cnc32)c1	-10.3% (inactive)
COc1ccc(CCNC(=O)CN(c2cccc([N+](=O)[O-])c2)S(C)(=O)=O)cc1	-12% (inactive)
Cc1ccccc1C(=O)N1CCN(S(=O)(=O)c2ccccc2)CC1	-4.37% (inactive)
O=C(CSc1nnc(SCc2ccccc2Cl)s1)N/N=C/c1ccc(C(=O)O)cc1	-6.94% (inactive)
COC(=O)c1cc(S(=O)(=O)N2CCN(c3ccccc3F)CC2)c[nH]1	-1.3% (inactive)
O=C(O)c1cccc(N2C(=O)CSC2=S)c1	65.1% (inactive)

SMILES	inhibition
O=C1CSC(=S)N1c1cccc(Cl)c1	-2.26% (inactive)
Cc1cc(NC(=O)NN2CCOCC2)nn1-c1c(Cl)cccc1Cl	-1.26% (inactive)
Nc1nc(SCC(=O)Nc2ccc([N+](=O)[O-])cc2)[nH]c(=O)c1NC(=O)c1ccc(Br)o1	-2.49% (inactive)
c1cncc(-c2nnc(SCc3cccc4ccccc34)o2)c1	8.54% (inactive)
Cc1ccc2[nH]c3c(c2c1)CCc1cn[nH]c1-3	-6.69% (inactive)
c1ccc2c3c([nH]c2c1)-c1[nH]ncc1CC3	-5.34% (inactive)
Cc1ccc2c(c1)C1C3CCC(C3)C1S(=O)N2 (stereo not given)	-0.67% (inactive)
COc1cc2ccccc2cc1C(=O)Nc1cccnc1	-16.1% (inactive)
Nc1nc(-c2ccccn2)nc(N)c1Cc1ccc(Cl)cc1Cl	-4% (inactive)
Clc1ccc(Cc2ccc(Cl)nn2)c(Cl)c1	-3.15% (inactive)
Nc1nnc(Cc2ccc(Cl)cc2Cl)s1	-0.54% (inactive)
Cc1nc(N)c(Cc2ccccc2F)c(N)n1	8.16% (inactive)
CCOC(=O)C1(Cc2cccc(OC)c2)CCN(Cc2cnc(SC)nc2)CC1	-3.1% (inactive)
CC(/C=C/c1ccc2c(c1)OCO2)=N/NC(=O)COc1ccc(C)cc1	-7.1% (inactive)
CS(=O)(=O)c1ccc(Cl)c(NC(=O)COC(=O)/C=C/c2cnc3ccccc3n2)c1	5.47% (inactive)
O=C(Nc1nc(-c2cccs2)cs1)c1ccc(Cl)s1	-14% (inactive)
O=C(Nc1nc(-c2ccccn2)cs1)c1ncc(Cl)c(Cl)c1Cl	-0.4% (inactive)
Cc1csc(NC(=O)c2ccc(Br)s2)n1	11.7% (inactive)
O=C(Nc1nc(-c2ccccn2)cs1)c1ccco1	2.93% (inactive)
COC(=O)C(Cc1ccccc1)N1CCS(=O)(=O)CC1 (stereo not given)	9.2% (inactive)
CCCCOc1ccc(/C(O)=C2/C(=O)C(=O)N(CCN(C)C)C2c2ccc(O)c(OC)c2)cc1 (stereo not given)	-11.8% (inactive)
O=C(Nc1ccccn1)c1ccc2c(c1)S(=O)(=O)c1ccccc1C2=O	-0.07% (inactive)

SMILES	inhibition
COc1ccccc1CNc1cc(C)ccc1C	4.32% (inactive)
COc1ccc(CCN(Cc2nc3ccccc3c(=O)[nH]2)C(=O)C2CC2)cc1	-4.16% (inactive)
Cc1ccc(C(=O)N/C(=C/c2ccc(-c3ccc([N+](=O)[O-])cc3)o2)C(=O)NCCCN(C)C)cc1	-1.29% (inactive)
CN(C)CCCNC(=O)/C(=C/c1ccc(-c2ccc([N+](=O)[O-])cc2)o1)NC(=O)c1ccccc1	8.87% (inactive)
Cc1ccc(C(=O)N/C(=C\c2ccc(-c3cccc([N+](=O)[O-])c3)o2)C(=O)NCCCN(C)C)cc1	16.2% (inactive)
CN(C)CCCNC(=O)/C(=C\c1ccc(-c2ccc(Br)cc2)o1)NC(=O)c1ccccc1	22.2% (inactive)
Cc1ccc(C(=O)N/C(=C\c2ccc(-c3ccccc3[N+](=O)[O-])o2)C(=O)NCCCN(C)C)cc1	-1.46% (inactive)
CN(C)CCNC(=O)/C(=C/c1ccc(-c2cccc(Cl)c2)o1)NC(=O)c1ccccc1	20.4% (inactive)
Cn1c(=O)oc2cc(S(=O)(=O)NCc3ccccn3)ccc21	0.2% (inactive)
Cc1cc(C)cc(NC(=S)/N=C(\N)Nc2nc(C)c3ccccc3n2)c1	-5.71% (inactive)
Cc1ccc(COC(=O)c2ccc3ccccc3n2)cc1	-0.98% (inactive)
O=C(Cc1ccc(F)cc1)c1ccc(O)cc1O	-11.9% (inactive)
COc1ccc(CC(=O)c2ccc(O)cc2O)cc1	-0.72% (inactive)
C=CCOCCN1C(=O)C2C(c3ccccc3)C=CC(c3ccccc3)C2C1=O (stereo not given)	5.25% (inactive)
CCc1nnc(NC(=O)[C@@H]2CCCN2S(=O)(=O)c2ccc3c(c2)OCCO3)s1	-7.63% (inactive)
CN1CCN(CCCN2c3ccccc3Sc3ccc(S(=O)(=O)N(C)C)cc32)CC1	0.8% (inactive)
OCCN1CCN(CCCN2c3ccccc3Sc3ccc(Cl)cc32)CC1	4.15% (inactive)
CN1CCCC(CN2c3ccccc3Sc3ccccc32)C1 (stereo not given)	-0.92% (inactive)
CN1CCN(CCCN2c3ccccc3Sc3ccc(C(F)(F)F)cc32)CC1	5.34% (inactive)
CN1CCCCC1CCN1c2ccccc2Sc2ccc(S(C)=O)cc21 (stereo not given)	0.68% (inactive)
CN1CCN(CCC(=O)N2c3ccccc3Sc3ccc(Cl)cc32)CC1	-0.99% (inactive)
